Measured values reported in PubChem BioAssay AID1159580 (chemical genetic matrix, 2015).
Hit rate of the full screen: of about 5,500 compounds, about 2,000 (36%) were called active. Not shown: some 18% with an inconclusive outcome. Rule as the data show it: active = normalized growth mostly below about 0.91 (no sharp cut-off); inconclusive = no clear call, values can overlap the other calls; inactive = mostly above about 0.92. The list shows a part of the results.

Test: chemical genetic growth profiling, strain panel (AID 1159580);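 also: tested at 20 µM; growth read once vehicle control cultures reached saturation at 30 °C; 1 = growth at the plate median or of vehicle wells; lower values mean less growth of the strain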
Conditions: growth OD

Measured: normalized growth

C[C@@H]1CC[C@H]2[C@@H](C)C(=O)O[C@@H]3O[C@@]4(C)CC[C@@H]1[C@]32OO4
active: S. cerevisiae deletion strains, locus YKL068W, active compounds read low 0.914 | S. cerevisiae deletion strains, locus YKL085W, strain MDH1 (second series), active compounds read low 0.906 | S. cerevisiae deletion strains, locus YKL085W, strain MDH1, active compounds read low 0.906 | S. cerevisiae deletion strains, locus YKL160W, strain elf1, active compounds read low 0.874 | S. cerevisiae deletion strains, locus YKL190W, strain CNB1, active compounds read low 0.856 | S. cerevisiae deletion strains, locus YKR001C, strain vps1, active compounds read low 0.692 | S. cerevisiae deletion strains, locus YLL001W, strain dnm1, active compounds read low 0.824 | S. cerevisiae deletion strains, locus YLL026W, active compounds read low 0.876 | S. cerevisiae deletion strains, locus YLR027C, strain aat2, active compounds read low 0.865 | S. cerevisiae deletion strains, locus YLR039C, strain RIC1, active compounds read low 0.353 | S. cerevisiae deletion strains, locus YLR058C, strain SHM2, active compounds read low 0.852 | S. cerevisiae deletion strains, locus YLR113W, strain HOG1, active compounds read low 0.698 | S. cerevisiae deletion strains, locus YLR221C, strain rsa3, active compounds read low 0.812 | S. cerevisiae deletion strains, locus YLR262C, strain YPT6 (second series), active compounds read low 0.375 | S. cerevisiae deletion strains, locus YLR262C, strain YPT6, active compounds read low 0.364 | S. cerevisiae deletion strains, locus YLR268W, strain sec22, active compounds read low 0.822 | S. cerevisiae deletion strains, locus YLR320W, strain mms22, active compounds read low 0.674 | S. cerevisiae deletion strains, locus YLR330W, strain CHS5, active compounds read low 0.879 | S. cerevisiae deletion strains, locus YLR342W, strain FKS1, active compounds read low 0.885 | S. cerevisiae deletion strains, locus YLR370C, strain arc18, active compounds read low 0.897 | S. cerevisiae deletion strains, locus YLR418C, strain cdc73, active compounds read low 0.614 | S. cerevisiae deletion strains, locus YML016C, strain PPZ1, active compounds read low 0.915 | S. cerevisiae deletion strains, locus YML032C, strain rad52, active compounds read low 0.798 | S. cerevisiae deletion strains, locus YML120C, strain ndi1, active compounds read low 0.839 | S. cerevisiae deletion strains, locus YMR058W, strain fet3, active compounds read low 0.742 | S. cerevisiae deletion strains, locus YMR078C, strain ctf18, active compounds read low 0.882 | S. cerevisiae deletion strains, locus YMR129W, active compounds read low 0.899 | S. cerevisiae deletion strains, locus YMR205C, strain PFK2, active compounds read low 0.779 | S. cerevisiae deletion strains, locus YMR223W, strain ubp8, active compounds read low 0.878 | S. cerevisiae deletion strains, locus YMR231W, strain pep5, active compounds read low 0.928 | S. cerevisiae deletion strains, locus YMR263W, strain SAP30, active compounds read low 0.81 | S. cerevisiae deletion strains, locus YNL067W, strain RPL9B, active compounds read low 0.86 | S. cerevisiae deletion strains, locus YNL071W, strain lat1, active compounds read low 0.705 | S. cerevisiae deletion strains, locus YNL128W, strain TEP1, active compounds read low 0.757 | S. cerevisiae deletion strains, locus YNL153C, strain GIM3, active compounds read low 0.811 | S. cerevisiae deletion strains, locus YNL183C, strain NPR1, active compounds read low 0.748 | S. cerevisiae deletion strains, locus YNL209W, strain ssb2, active compounds read low 0.867 | S. cerevisiae deletion strains, locus YNL233W, strain BNI4, active compounds read low 0.81 | S. cerevisiae deletion strains, locus YNL250W, strain rad50, active compounds read low 0.87 | S. cerevisiae deletion strains, locus YNL271C, strain bni1, active compounds read low 0.883 | S. cerevisiae deletion strains, locus YNL298W, strain CLA4, active compounds read low 0.861 | S. cerevisiae deletion strains, locus YNL307C, strain MCK1, active compounds read low 0.754 | S. cerevisiae deletion strains, locus YNL322C, strain KRE1 (second series), active compounds read low 0.904 | S. cerevisiae deletion strains, locus YNL322C, strain KRE1, active compounds read low 0.857 | S. cerevisiae deletion strains, locus YNR052C, strain pop2, active compounds read low 0.842 | S. cerevisiae deletion strains, locus YOL147C, strain pex11, active compounds read low 0.869 | S. cerevisiae deletion strains, locus YOR001W, strain rrp6, active compounds read low 0.855 | S. cerevisiae deletion strains, locus YOR069W, strain VPS5, active compounds read low 0.911 | S. cerevisiae deletion strains, locus YOR070C, strain gyp1, active compounds read low 0.814 | S. cerevisiae deletion strains, locus YOR083W, strain WHI5, active compounds read low 0.822 | S. cerevisiae deletion strains, locus YOR106W, strain vam3, active compounds read low 0.784 | S. cerevisiae deletion strains, locus YOR144C, strain elg1, active compounds read low 0.927 | S. cerevisiae deletion strains, locus YOR184W, strain ser1, active compounds read low 0.705 | S. cerevisiae deletion strains, locus YOR231W, strain MKK1, active compounds read low 0.745 | S. cerevisiae deletion strains, locus YOR265W, strain rbl2, active compounds read low 0.913 | S. cerevisiae deletion strains, locus YOR270C, strain vph1, active compounds read low 0.633 | S. cerevisiae deletion strains, locus YOR290C, strain snf2, active compounds read low 0.847 | S. cerevisiae deletion strains, locus YPL051W, strain arl3, active compounds read low 0.818 | S. cerevisiae deletion strains, locus YPL078C, strain atp4, active compounds read low 0.796 | S. cerevisiae deletion strains, locus YPL241C, strain CIN2, active compounds read low 0.924 | S. cerevisiae deletion strains, locus YPL256C, strain CLN2, active compounds read low 0.704 | S. cerevisiae deletion strains, locus YPR119W, strain clb2, active compounds read low 0.927 | S. cerevisiae deletion strains, locus YPR141C, strain kar3, active compounds read low 0.907 | S. cerevisiae deletion strains, locus YPR167C, strain met16, active compounds read low 0.909 | S. cerevisiae deletion strains, strain wtn01, active compounds read low 0.818 | S. cerevisiae strains, strain wild type, active compounds read low 0.852
inactive: S. cerevisiae deletion strains, locus YKL009W, strain mrt4, active compounds read low 0.986 | S. cerevisiae deletion strains, locus YKR026C, strain gcn3, active compounds read low 0.953 | S. cerevisiae deletion strains, locus YKR091W, strain srl3, active compounds read low 0.949 | S. cerevisiae deletion strains, locus YLL041C, strain sdh2, active compounds read low 0.946 | S. cerevisiae deletion strains, locus YLR102C, strain apc9, active compounds read low 0.94 | S. cerevisiae deletion strains, locus YLR258W, strain gsy2, active compounds read low 0.918 | S. cerevisiae deletion strains, locus YLR342W, strain FKS1 (second series), active compounds read low 0.82 | S. cerevisiae deletion strains, locus YLR357W, strain rsc2, active compounds read low 1.02 | S. cerevisiae deletion strains, locus YLR371W, strain rom2, active compounds read low 0.929 | S. cerevisiae deletion strains, locus YLR384C, strain iki3, active compounds read low 0.949 | S. cerevisiae deletion strains, locus YML124C, strain tub3, active compounds read low 0.936 | S. cerevisiae deletion strains, locus YMR125W, strain sto1, active compounds read low 0.925 | S. cerevisiae deletion strains, locus YMR307W, strain GAS1, active compounds read low 0.651 | S. cerevisiae deletion strains, locus YNL248C, strain rpa49, active compounds read low 0.902 | S. cerevisiae deletion strains, locus YNR049C, strain mso1, active compounds read low 0.94 | S. cerevisiae deletion strains, locus YOL006C, strain TOP1, active compounds read low 0.605 | S. cerevisiae deletion strains, locus YOL012C, strain htz1 0.461 | S. cerevisiae deletion strains, locus YOR061W, strain CKA2, active compounds read low 0.92 | S. cerevisiae deletion strains, locus YOR080W, strain dia2, active compounds read low 0.926 | S. cerevisiae deletion strains, locus YOR136W, strain idh2, active compounds read low 0.93 | S. cerevisiae deletion strains, locus YOR316C, strain cot1, active compounds read low 0.94 | S. cerevisiae deletion strains, locus YPL106C, strain sse1, active compounds read low 0.894 | S. cerevisiae deletion strains, locus YPL240C, strain hsp82, active compounds read low 0.949 | S. cerevisiae deletion strains, locus YPR163C, strain tif3, active compounds read low 0.958
